# Assay results taken from the supplement of paper PMC7366291.
# Counter-ions that a name gives are not always drawn. ± gives the standard deviation or the standard deviation of the averaged measurements.
# Columns and labels:
# Details in all cases: 25 µM; exposure: 24-48 hpf
# [1] = system: Danio rerio Tg(wt1b:EGFP) embryo, pronephros; experiment: glomerular separation, fold change vs DMSO control; higher = glomeruli further apart (abnormal)
# How it was run: (§1)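 Features are reported as fold changes against the mean of same-day DMSO-treated embryos. Before that, values more than 2 SD away from the feature mean were excluded. The embryos, dechorionated Tg(wt1b:EGFP) zebrafish, had been exposed from 24 to 48 hpf at 28.5°C to 25 μM compound in 0.5% DMSO in HEPES-buffered E3 with 0.003% PTU, and distances and angles came from 16 manually set points on maximum projections of dorsal pronephros images in Fiji.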
# [2] = system: Danio rerio Tg(wt1b:EGFP) embryo, pronephros; experiment: glomerular width (mean of left and right), fold change vs DMSO control; higher = wider glomerulus
# How it was run: as §1
# [3] = system: Danio rerio Tg(wt1b:EGFP) embryo, pronephros; experiment: fraction of imaged embryos annotated as normal kidney; higher = less nephrotoxic; extreme values may be limits of the assay
# How it was run: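 Dechorionated Tg(wt1b:EGFP) zebrafish embryos were incubated with 25 μM compound in 0.5% DMSO, 5 mM HEPES-buffered E3 and 0.003% PTU from 24 to 48 hpf at 28.5°C. Pronephroi were then imaged by widefield fluorescence, and the fraction of embryos per treatment assigned by hand to the normal-kidney category is given.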
# [4] = system: Danio rerio Tg(wt1b:EGFP) embryo, pronephros; experiment: pronephric angle neck segment to proximal convoluted tubule (mean of left and right), fold change vs DMSO control; higher = larger pronephric angle
# How it was run: as §1
SMILES,glomerular separation [1],glomerular width [2],fraction of imaged embryos annotated as normal kidney [3],pronephric angle neck segment [4]
Nc1ccc(/N=N/c2ccccc2)c(N)n1 [Phenazopyridine hydrochloride],1.27 ± 0.52,0.979 ± 0.025,0.583,1.101 ± 0.01
Clc1ccc(Nc2nnc(Cc3ccncc3)c3ccccc23)cc1 [Vatalanib],1.37 ± 0.99,0.886 ± 0.039,0.833,1.02 ± 0.046
CC(C)NC[C@@H](O)COc1ccc(CC(N)=O)cc1 [(R)-(+)-Atenolol],0.655 ± 0.16,0.977 ± 0.036,0.917,0.977 ± 0.029
CC1=C(/C=C/C(C)=C/C=C/C(C)=C\C(=O)O)C(C)(C)CCC1 [Isotretinoin],4.83 ± 2.1,0.525 ± 0.021,0,1.69 ± 0.022
OCCN(CCO)c1nc(N2CCCCC2)c2nc(N(CCO)CCO)nc(N3CCCCC3)c2n1 [Dipyridamole],0.687 ± 0.13,0.982 ± 0.046,0.8,1.017 ± 0.0071
CN/C(=N\CCSCc1nc[nH]c1C)NC#N [Cimetidine],1.02 ± 0.34,1.051 ± 0.0067,0.917,0.926 ± 0.062
Cn1c(=O)c2c(ncn2CC2OCCO2)n(C)c1=O [Doxofylline],1.55 ± 0.87,0.971 ± 0.021,0.917,1.03 ± 0.03
O=C(CCCN1CC=C(n2c(=O)[nH]c3ccccc32)CC1)c1ccc(F)cc1 [Droperidol],1.38 ± 0.42,0.84901 ± 0.00078,0.667,1.04 ± 0.046
COC(=O)C1=C(C)NC(C)=C(C(=O)OC2CCCN(Cc3ccccc3)C2)C1c1cccc([N+](=O)[O-])c1 (configuration not stated) [Benidipine hydrochloride],4.55 ± 0.53,0.7 ± 0.061,0,0.99 ± 0.056
CC=CC(=O)N(CC)c1ccccc1C [Crotamiton],0.867 ± 0.16,0.96 ± 0.038,1,1 ± 0.019
COC(c1ccccc1)(c1ccccc1)[C@H](Oc1nc(C)cc(C)n1)C(=O)O [Ambrisentan],0.883 ± 0.35,0.873 ± 0.017,0.833,1.09 ± 0.018
O=C(Cn1ccnc1[N+](=O)[O-])NCCO [Etanidazole],0.807 ± 0.34,1.06 ± 0.014,0.917,0.9304 ± 0.004
CCN(CC)CCOC(=O)c1ccc(N)cc1 [Procaine hydrochloride],0.828 ± 0.2,1.057 ± 0.0024,0.667,1.081 ± 0.0098
CO[C@H]1/C=C/O[C@@]2(C)Oc3c(C)c(O)c4c(O)c(c(/C=N/N5CCN(C6CCCC6)CC5)c(O)c4c3C2=O)NC(=O)/C(C)=C\C=C\[C@H](C)[C@H](O)[C@@H](C)[C@@H](O)[C@@H](C)[C@H](OC(C)=O)[C@@H]1C [Rifapentine],0.895 ± 0.2,0.985 ± 0.066,0.909,1.1 ± 0.094
CN1C2CCCC1CC(NC(=O)c1nn(C)c3ccccc13)C2 (configuration not stated) [Granisetron],0.791 ± 0.23,0.98 ± 0.024,0.917,1.04 ± 0.015
CN(C(=O)C(Cl)Cl)c1ccc(OC(=O)c2ccco2)cc1 [Diloxanide furoate],2.17 ± 1,0.777 ± 0.037,0.25,1.25 ± 0.081
CCOC(=O)Nc1ccc2c(c1)N(C(=O)CCN1CCOCC1)c1ccccc1S2 [Moricizine hydrochloride],0.635 ± 0.18,1.04 ± 0.013,0.833,0.993 ± 0.055
CNC(=O)c1c(I)c(C(=O)NCC(=O)Nc2c(I)c(C(=O)O)c(I)c(C(=O)NCCO)c2I)c(I)c(N(C)C(C)=O)c1I [Ioxaglic acid],0.975 ± 0.39,1.03 ± 0.037,0.818,0.982 ± 0.035
CCOC(=O)O[C@]1(C(=O)OCCl)CC[C@H]2[C@@H]3CCC4=CC(=O)C=C[C@]4(C)[C@H]3[C@@H](O)C[C@@]21C [Loteprednol etabonate],1.27 ± 0.56,0.884 ± 0.029,0.833,1.09 ± 0.042
CCC1=C(C)CN(C(=O)NCCc2ccc(S(=O)(=O)NC(=O)N[C@H]3CC[C@H](C)CC3)cc2)C1=O [Glimepiride],0.872 ± 0.29,1.02 ± 0.06,0.917,1 ± 0.03
c1ccc(-c2ccc(C(c3ccccc3)n3ccnc3)cc2)cc1 (configuration not stated) [Bifonazole],1.24 ± 0.55,0.786 ± 0.019,0.417,1.22 ± 0.14
CC[C@@]1(O)C(=O)OCc2c1cc1n(c2=O)Cc2cc3c(CN(C)C)c(O)ccc3nc2-1 [Topotecan],1.74 ± 0.72,0.793 ± 0.022,0.727,1.27 ± 0.062
CC(C)(C)NC[C@H](O)c1ccc(O)c(CO)c1 [Levalbuterol hydrochloride],0.811 ± 0.27,1.07 ± 0.031,0.917,0.998 ± 0.031
CC(C)/N=c1\cc2n(-c3ccc(Cl)cc3)c3ccccc3nc-2cc1Nc1ccc(Cl)cc1 [Clofazimine],1.02 ± 0.29,1.06 ± 0.056,0.75,0.961 ± 0.0097
CC(=O)/N=c1/sc(S(N)(=O)=O)nn1C [Methazolamide],0.898 ± 0.5,1.14 ± 0.06,0.636,1.02 ± 0.014
COC(=O)Nc1nc2cc(C(=O)c3cccs3)ccc2[nH]1 [Nocodazole],1.86 ± 0.67,0.523 ± 0.024,0,1.87 ± 0.13
Cc1nc2ccccn2c(=O)c1CCN1CCC(C(=O)c2ccc(F)cc2)CC1 [Pirenperone],0.831 ± 0.3,1.05 ± 0.037,1,0.924 ± 0.0096
Clc1ccc(COC(Cn2ccnc2)c2ccc(Cl)cc2Cl)cc1 (configuration not stated) [Econazole nitrate],2.58 ± 1.3,0.9791 ± 0.0056,0.417,1.2 ± 0.0047
